Reference: PubChem BioAssay (NCATS)
Records with an inconclusive call do not appear. Active and inactive are the calls of the source. Calls follow the shape of the dose curve; as a rule, active = well fitted curve in the direction sought with a large enough effect; inconclusive = small, poorly fitted or top-dose-only effect, or another doubt; inactive = no such curve, though single readings can be large or run the other way.

Biological target: phosphoglycerate mutase (Leishmania major) (UniProt Q4Q090)
Sequence (Q4Q090 1-553): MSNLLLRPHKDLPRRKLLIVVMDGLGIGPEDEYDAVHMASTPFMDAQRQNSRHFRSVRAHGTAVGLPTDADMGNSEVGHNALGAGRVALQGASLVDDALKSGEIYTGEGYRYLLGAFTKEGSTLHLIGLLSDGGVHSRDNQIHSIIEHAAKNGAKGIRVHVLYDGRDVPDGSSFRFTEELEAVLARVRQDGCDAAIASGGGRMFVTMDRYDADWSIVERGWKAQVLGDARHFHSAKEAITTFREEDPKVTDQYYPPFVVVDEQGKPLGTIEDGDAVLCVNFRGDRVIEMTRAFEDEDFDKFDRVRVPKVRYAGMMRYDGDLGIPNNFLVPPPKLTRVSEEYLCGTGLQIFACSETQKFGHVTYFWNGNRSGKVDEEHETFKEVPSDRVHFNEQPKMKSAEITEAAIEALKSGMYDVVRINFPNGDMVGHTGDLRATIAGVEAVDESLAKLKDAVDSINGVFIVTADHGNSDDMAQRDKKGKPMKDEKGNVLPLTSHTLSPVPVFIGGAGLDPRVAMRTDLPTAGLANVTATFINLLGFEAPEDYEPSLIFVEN
Assay: qHTS Validation Assay to Find Inhibitors of Phosphoglycerate Mutase (AID 504548)
Conditions: biochemical enzyme activity; series mostly up to 57.5 µM
Source text: NIH Molecular Libraries Probe Production Network [MLPCN]
NIH Chemical Genomics Center [NCGC]
PI Name: Malcolm Walkinshaw, University of Edinburgh
Several species of the Trypanosomatidae family of parasitic protozoans cause a spectrum of diseases throughout the tropical and subtropical world. Sleeping sickness, caused by two subspecies of Trypanosoma brucei, is endemic to areas of sub-Saharan Africa, while Chagas disease, a manifestation of Trypanosoma cruzi infection, is prevalent throughout Central and South America. In addition, many species of Leishmania are responsible for a range of cutaneous and visceral diseases, causing ulcers, destructive lesions and kalaazar, a lethal infection of the viscera. Collectively, these organisms infect 30 million people worldwide (~500 million live in endemic areas), and account for ~130,000 deaths annually. Given their debilitating and prevalent nature, trypanosomatid parasites impose a heavy medical, economic and social burden on entire populations, primarily in the developing world. The problem is further exacerbated by the fact that existing treatments have progressed little in the past 50 years, and current drugs show high toxicity and poor efficacy.
Blood-stream stages of T. brucei are entirely dependent on glycolysis as a source of ATP, and the tricarboxylic acid cycle and oxidative phosphorylation are both repressed. Glycolysis in axenically cultured T. cruzi, representing the intracellular pathogenic stage, is also essential for these parasites. […] Previous studies have shown that the glycolytic enzyme, phosphoglycerate mutase (PGAM), is a viable target for drugs to kill these parasites. […] Furthermore, the cobalt centers present within PGAM are only found in trypanosomatid and plant PGAMs, and are known to be required for activity, thereby providing an additional target. Moreover, trypanosomatid PGAMs are completely different from the enzyme that performs the same function in humans: the parasite and host enzymes share no structural or even mechanistic features; specificity is therefore unlikely to be an issue.
NCGC Assay Protocol Summary:
Briefly, 3ul of substrate buffer (all columns) are dispensed into Greiner white solid bottom 1536-well assay plates. Compounds are then transferred via Kalypsys pin tool equipped with 1536-pin array (10nl slotted pins, V&P Scientific, San Diego, CA). Following addition of compound, 1ul of Lm PGAM (1.25nM final concentration, columns […]) is added to initiate the reaction; columns 3-4 receive only TEA buffer as negative controls. The plates are then incubated at room temperature for 45 minutes. Kinase-GloPlus reagent is added (2ul) and plates incubated for 10 minutes, before being transferred to a ViewLux high-throughput CCD imager (PerkinElmer) wherein single end-point measurements of luminescence are acquired using a clear filter. All reagents are diluted in an assay buffer consisting of 100 mM TEA (pH 7.6), 5 mM MgCl2 and 0.01% Tween-20.

| SMILES | outcome |
| --- | --- |
| CC(CN1c2ccccc2Sc2ccccc21)N(C)C (stereo not given) | inactive |
| CCN(CC)CCNC(=O)c1cc(Cl)c(N)cc1OC | inactive |
| N=c1c[n+](N2CCOCC2)[n-]o1 | inactive |
| CCCCCCCCCCCCCCCC(=O)NCCO | inactive |
| CN1CCN(C2Cc3ccccc3Sc3ccc(Cl)cc32)CC1 (stereo not given) | inactive |
| OCCN1CCN(CCCN2c3ccccc3Sc3ccc(Cl)cc32)CC1 | inactive |
| CN(C)CCCN1c2ccccc2CCc2ccccc21 | inactive |
| CC(C)(C(=O)O)c1ccc(C(O)CCCN2CCC(C(O)(c3ccccc3)c3ccccc3)CC2)cc1 (stereo not given) | inactive |
| CC(C)NC[C@H](O)c1ccc(O)c(O)c1 | inactive |
| CNCCCC1c2ccccc2C=Cc2ccccc21 | inactive |
| CN(C)CCC=C1c2ccccc2CCc2ccccc21 | inactive |
| C=Cc1c(C)c2cc3[nH]c(cc4nc(cc5nc(cc1[nH]2)C(C)=C5CCC(=O)O)C(CCC(=O)O)=C4C)c(C)c3C=C | inactive |
| NC(N)=NCCC[C@H](N)C(=O)O | inactive |
| C#CCN(C)Cc1ccccc1 | inactive |
| CC(C(O)c1ccc(O)cc1)N1CCC(Cc2ccccc2)CC1 (stereo not given) | inactive |
| CC(C)(C)c1onc(OCP(=O)(O)O)c1CC(N)C(=O)O (stereo not given) | inactive |
| Cc1cc(N)c2ccccc2[n+]1CCCCCCCCCC[n+]1c(C)cc(N)c2ccccc21 | inactive |
| NC1CCN(c2cccc(Cl)n2)CC1 | inactive |
| CC1=C(/C=C/C(C)=C/C=C/C(C)=C/C(=O)O)C(C)(C)CCC1 | inactive |
| C[C@]12CC[C@@H]3c4ccc(O)cc4CC[C@H]3[C@@H]1CCC2=O | inactive |

| SMILES | outcome |
| --- | --- |
| C[C@](N)(Cc1ccc(O)cc1)C(=O)O | inactive |
| COc1ccc(Cl)cc1C(=O)NCCc1ccc(S(=O)(=O)NC(=O)NC2CCCCC2)cc1 | inactive |
| CC(=O)OCC(=O)[C@@]1(O)CC[C@H]2[C@@H]3CCC4=CC(=O)CC[C@]4(C)[C@H]3C(=O)C[C@@]21C | inactive |
| CC[C@H]1CN2CCc3cc(OC)c(OC)cc3[C@@H]2C[C@@H]1C[C@H]1NCCc2cc(OC)c(OC)cc21 | inactive |
| CCN(CC)CCOC(=O)C1(C2CCCCC2)CCCCC1 | inactive |
| CC(C)C(=O)c1c(C(C)C)nn2ccccc12 | inactive |
| CC1=C(CC(=O)O)c2cc(F)ccc2/C1=C\c1ccc(S(C)=O)cc1 (stereo not given) | inactive |
| CSc1ccc2c(c1)N(CCC1CCCCN1C)c1ccccc1S2 (stereo not given) | inactive |
| OCc1cc(C(O)CNCCCCCCOCCCCc2ccccc2)ccc1O (stereo not given) | inactive |
| COC(=O)C1=C(C)NC(C)=C(C(=O)OC)C1c1ccccc1[N+](=O)[O-] | inactive |
| Nc1ncnc2c1ncn2[C@@H]1O[C@H](CO)[C@@H](O)[C@H]1O | inactive |
| CN(C)CC[C@@H](c1ccc(Cl)cc1)c1ccccn1 | inactive |
| CN(C)CCOC(C)(c1ccccc1)c1ccccn1 (stereo not given) | inactive |
| CN(C)CCCN1c2ccccc2Sc2ccc(Cl)cc21 | inactive |
| CNCC(O)c1ccc(O)c(O)c1 (stereo not given) | inactive |
| CC(C)(C)[C@]1(O)CCN2C[C@H]3c4ccccc4CCc4cccc(c43)[C@@H]2C1 | inactive |
| O=C1N=C(O)CN1/N=C/c1ccc(-c2ccc([N+](=O)[O-])cc2)o1 | inactive |
| CC1=C(CC(=O)O)c2cc(F)ccc2/C1=C\c1ccc(S(C)(=O)=O)cc1 | inactive |
| Nc1cc(=O)[nH]c(N)n1 | inactive |
| C[C@]12C[C@H](O)[C@H]3[C@@H](CCC4=CC(=O)CC[C@@]43C)[C@@H]1CC[C@@H]2C(=O)CO | inactive |
